# Inconclusive results are not listed. Activity calls are given as the source filed them. Rule for the calls, unless noted: active = hit-call score of the fitted dose curve at least 0.9, where 1 is the maximum; inconclusive = response in the unintended direction; inactive = score below 0.9.
# What was measured:
# [1] = read-out: ABC Transporter (ABCB11), ABCB11 (gene 8647); experiment: CLD_ABCB11_48hr: CellzDirect (CLD) Gene Expression Assay for ABC Transporter (ABCB11) at 48 hours (AID 2283697)
# In short: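 Induction of ABCB11 mRNA relative to 0.2% DMSO, measured at 48 h by qNPA chemiluminescence. Cultured human hepatocytes (two donors) received fresh dosing solutions at several concentrations on two consecutive days.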
# [2] = read-out: Cytochrome P450 3A4 (Homo sapiens) (UniProt P08684); experiment: CLD_CYP3A4_48hr: CellzDirect (CLD) Gene Expression Assay for xenobiotic metabolism (CYP3A4) at 48 hours (AID 2283698)
# In short: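 CYP3A4 induction read by qNPA chemiluminescence after 48 h, with fresh dosing solutions on consecutive days, in cultured human hepatocytes (two donors). Vehicle 0.2% DMSO as baseline; microscopy-based cytotoxicity annotated yes/no alongside data.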
# [3] = read-out: Cytochrome P450 2B6 (Homo sapiens) (UniProt P20813); experiment: CLD_CYP2B6_48hr: CellzDirect (CLD) Gene Expression Assay for xenobiotic metabolism (CYP2B6) at 48 hours (AID 2283699);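 note: actives raise transcript level above DMSO so potency reflects induction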
# In short: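 CYP2B6 transcript induction, read by quantitative nuclease protection (S1 digestion, chemiluminescent detection) 48 h after dosing, is fitted upward against 0.2% DMSO. Cultured human liver primary cells, two donor preparations, received fresh chemical daily over multiple concentrations.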
# [4] = read-out: Cytochrome P450 2C9 (Homo sapiens) (UniProt P11712); experiment: CLD_CYP2C9_48hr: CellzDirect (CLD) Gene Expression Assay for xenobiotic metabolism (CYP2C9) at 48 hours (AID 2283701; active = hit-call score of the fitted dose curve at least 0.9, where 1 is the maximum; inactive = score below 0.9)
# In short: (§1)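 mRNA level measured by quantitative nuclease protection (S1 digestion, chemiluminescent detection) in lysates of human primary hepatocytes exposed 48 h with daily re-dosing. Induction fitted positively versus 0.2% DMSO; morphology-based cytotoxicity flagged yes/no.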
# [5] = CLD_ACTIN_48hr: CellzDirect (CLD) Gene Expression Assay for Baseline Control (Actin) at 48 hours (AID 2283702)
# In short: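 Background-control actin mRNA read by qNPA chemiluminescence at 48 h. Human hepatocyte cultures from two donors received fresh multi-concentration chemical doses daily for two days; 0.2% DMSO served as vehicle baseline.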
# [6] = read-out: xenobiotic metabolism (CYP1A2), CYP1A2 (gene 1544); experiment: CLD_CYP1A2_48hr: CellzDirect (CLD) Gene Expression Assay for xenobiotic metabolism (CYP1A2) at 48 hours (AID 2283703)
# In short: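 Cytotoxicity was flagged yes/no from morphology, while CYP1A2 transcript induction was detected by qNPA chemiluminescence after a 48-hour exposure. Human primary hepatocyte cultures from separate donors received fresh dosing solutions daily over two days, with 0.2% DMSO as vehicle and baseline.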
# [7] = read-out: xenobiotic metabolism (CYP1A1), CYP1A1 (gene 1543); experiment: CLD_CYP1A1_48hr: CellzDirect (CLD) Gene Expression Assay for xenobiotic metabolism (CYP1A1) at 48 hours (AID 2283705)
# In short: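 CYP1A1 transcript measured by quantitative nuclease protection (chemiluminescent) 48 h after two daily treatments of human hepatocyte cultures, versus 0.2% DMSO. Morphology-based cytotoxicity flags accompany data; two donor preparations used.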
# [8] = read-out: organic anion transporter (SLCO1B1), SLCO1B1 (gene 10599); experiment: CLD_SLCO1B1_48hr: CellzDirect (CLD) Gene Expression Assay for organic anion transporter (SLCO1B1) at 48 hours (AID 2283707)
# In short: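 SLCO1B1 transcript quantified by qNPA with chemiluminescent readout after 48 h of once-daily chemical exposure. Cultured human primary hepatocytes came from two donors, with 0.2% DMSO vehicle; positive-direction fitting against DMSO, cytotoxicity flagged by morphology.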
# [9] = read-out: glucuronosyltransferase (UGT1A1), UGT1A1 (gene 54658); experiment: CLD_UGT1A1_48hr: CellzDirect (CLD) Gene Expression Assay for glucuronosyltransferase (UGT1A1) at 48 hours (AID 2283709);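 note: actives increase expression relative to DMSO so potency refers to induction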
# In short: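 Quantitative nuclease protection assay (chemiluminescent) for UGT1A1 mRNA at 48 h in human hepatocyte cultures from two donors, redosed daily with fresh solutions. Induction fitted relative to 0.2% DMSO; phase-contrast morphology annotated cytotoxicity.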
# [10] = read-out: sulfotransferase (SULT2A), SULT2A1 (gene 6822); experiment: CLD_SULT2A_48hr: CellzDirect (CLD) Gene Expression Assay for sulfotransferase (SULT2A) at 48 hours (AID 2283710);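 note: hits raise SULT2A1 transcript above the 0.2% DMSO vehicle baseline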
# In short: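 SULT2A1 transcript measured by qNPA chemiluminescence in human primary hepatocyte cultures after 48 h, with fresh dosing solutions on two consecutive days; gain-of-signal fitting against 0.2% DMSO vehicle; cytotoxicity annotated from phase-contrast morphology.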
# [11] = read-out: HMG-CoA synthase (HMGCS2), HMGCS2 (gene 3158); experiment: CLD_HMGCS2_48hr: CellzDirect (CLD) Gene Expression Assay for HMG-CoA synthase (HMGCS2) at 48 hours (AID 2283711)
# In short: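 mRNA induction read by qNPA chemiluminescence, 48 h after dosing. Cultured primary human liver cells (two donor preparations) received fresh compound daily over two days against 0.2% DMSO vehicle; morphology-based cytotoxicity noted alongside.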
# [12] = read-out: glucuronosyltransferase (UGT1A1), UGT1A1 (gene 54658); experiment: CLD_UGT1A1_24hr: CellzDirect (CLD) Gene Expression Assay for glucuronosyltransferase (UGT1A1) at 24 hours (AID 2283696)
# In short: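 UGT1A1 transcript induction was measured by quantitative nuclease protection assay (chemiluminescence) in human hepatocyte cultures 24 h after daily fresh dosing, with 0.2% DMSO as vehicle and baseline.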
# [13] = read-out: alkyl and aryl transferase (GSTA2), GSTA2 (gene 2939); experiment: CLD_GSTA2_48hr: CellzDirect (CLD) Gene Expression Assay for alkyl and aryl transferase (GSTA2) at 48 hours (AID 2283708);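 note: active means mRNA induction above DMSO vehicle baseline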
# In short: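 GSTA2 mRNA quantified by qNPA chemiluminescence in human primary hepatocyte lysates after 48 h of daily fresh chemical dosing. Increases fitted against 0.2% DMSO vehicle baseline; cytotoxicity from morphology annotated yes/no.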
# [14] = CEETOX_H295R_MTT_cell_viability: Viability Assessment in the CeeTox HT-H295R MTT Assay (AID 2283718; active = hit-call score of the fitted dose curve at least 0.9, where 1 is the maximum; inactive = score below 0.9)
# In short: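 H295R cells prestimulated 48 h with 10 uM forskolin, then exposed 48 h to test chemical (0.1% DMSO final). Viability by MTT (0.5 mg/ml, 4 h, 37 C), absorbance 570/650 nm; percent change versus DMSO, bidirectional fit.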
# [15] = read-out: Glyceraldehyde-3-phosphate dehydrogenase (Homo sapiens) (UniProt P04406); experiment: CLD_GAPDH_48hr: CellzDirect (CLD) Gene Expression Assay for Baseline Control (Glyceraldehyde 3-phosphate dehydrogenase) at 48 hours (AID 2283706);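 note: active means higher GAPDH mRNA than DMSO vehicle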
# In short: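 GAPDH baseline-control readout: qNPA chemiluminescent mRNA quantitation in human liver primary cells 48 h after daily dosing on two consecutive days, vehicle 0.2% DMSO; gain of signal fitted against DMSO, cytotoxicity flagged by phase-contrast morphology.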
# [16] = STM_H9_OrnithineISnorm_perc: Stemina devTOX quickPredict H9 human embryonic stem cell (hESC)-based Assay for Ornithine (ORN) Metabolite Biomarker, Normalized (AID 2283712; active = hit-call score of the fitted dose curve at least 0.9, where 1 is the maximum; inactive = score below 0.9;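 note: ornithine released into spent medium during last day measured by mass spectrometry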)
# In short: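 Ornithine secreted by H9 hESCs after 72h compound treatment (daily media/compound renewal) was quantified in final-day media by UPLC-HRMS. Values are isotope-standard-normalized, expressed relative to 0.1% DMSO, fitted in positive direction.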
# [17] = STM_H9_CystineISnorm_perc: Stemina devTOX quickPredict H9 human embryonic stem cell (hESC)-based Assay for Cystine (CYSS) Metabolite Biomarker, Normalized (AID 2283713; active = hit-call score of the fitted dose curve at least 0.9, where 1 is the maximum; inactive = score below 0.9)
# In short: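 Cells are held undifferentiated and treated for 72h, receiving fresh medium with compound every 24h. Cystine secreted during the final day is quantified by UPLC-HRMS against a labeled spike-in, then expressed relative to the DMSO vehicle median.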
# [18] = STM_H9_OrnCyssISnorm_ratio: Stemina devTOX quickPredict H9 human embryonic stem cell (hESC)-based Assay for Ornithine (ORN):Cystine (CYSS) Ratio (AID 2283714)
# In short: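 H9 hESC, 72h, q24h re-dose; last-day media → acetonitrile deproteinization → UPLC-HRMS. ORN:CYSS ratio from isotope-normalized EIC areas, vs 0.1% DMSO; MTX references on each plate.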
# [19] = read-out: xenobiotic metabolism (CYP2C9), CYP2C9 (gene 1559); experiment: CLD_CYP2C9_48hr: CellzDirect (CLD) Gene Expression Assay for xenobiotic metabolism (CYP1A2) at 48 hours (AID 2283701)
# In short: as §1
# Sequence of Cytochrome P450 3A4 (Homo sapiens) (P08684 whole entry, looked up): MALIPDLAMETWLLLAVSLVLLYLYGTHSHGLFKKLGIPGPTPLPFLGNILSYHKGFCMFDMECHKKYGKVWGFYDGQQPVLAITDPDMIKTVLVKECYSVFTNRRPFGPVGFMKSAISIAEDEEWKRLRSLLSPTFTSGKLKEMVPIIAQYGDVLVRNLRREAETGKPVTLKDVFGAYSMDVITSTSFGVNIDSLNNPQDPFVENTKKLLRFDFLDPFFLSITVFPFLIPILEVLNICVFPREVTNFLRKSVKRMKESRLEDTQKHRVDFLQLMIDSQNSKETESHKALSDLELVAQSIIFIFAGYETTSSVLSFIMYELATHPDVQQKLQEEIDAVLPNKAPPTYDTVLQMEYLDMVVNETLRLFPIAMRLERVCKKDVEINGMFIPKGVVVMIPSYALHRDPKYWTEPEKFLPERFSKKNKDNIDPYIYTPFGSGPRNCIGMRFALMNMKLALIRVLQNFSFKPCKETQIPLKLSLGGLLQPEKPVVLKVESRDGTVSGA
# Sequence of Glyceraldehyde-3-phosphate dehydrogenase (Homo sapiens) (P04406 whole entry, looked up): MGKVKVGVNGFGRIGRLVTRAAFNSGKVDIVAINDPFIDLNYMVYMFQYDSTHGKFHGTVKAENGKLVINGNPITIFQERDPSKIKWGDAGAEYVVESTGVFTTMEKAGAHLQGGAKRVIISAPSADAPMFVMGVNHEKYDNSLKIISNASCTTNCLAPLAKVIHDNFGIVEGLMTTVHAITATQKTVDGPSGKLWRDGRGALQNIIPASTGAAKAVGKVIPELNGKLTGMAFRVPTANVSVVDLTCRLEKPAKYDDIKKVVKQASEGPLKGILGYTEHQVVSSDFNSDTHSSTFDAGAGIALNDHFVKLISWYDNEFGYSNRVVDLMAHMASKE
structure (smiles),measurement,setting,value
Nc1c(Cl)c(F)nc(OCC(=O)O)c1Cl,outcome,[1],inactive
same,AC50,[2],0.0004 µM (active)
same,outcome,[3],inactive
same,outcome,[4],inactive
same,outcome,[5],inactive
same,outcome,[6],inactive
same,outcome,[7],inactive
same,outcome,[8],inactive
same,outcome,[9],inactive
same,outcome,[10],inactive
same,outcome,[11],inactive
Nc1c(Cl)c(Cl)nc(C(=O)O)c1Cl,outcome,[12],inactive
same,outcome,[2],inactive
same,outcome,[3],inactive
same,outcome,[5],inactive
same,AC50,[6],5.16 µM (active)
same,outcome,[7],inactive
same,outcome,[8],inactive
same,outcome,[9],inactive
CCSC(=O)N1CCCCCC1,outcome,[12],inactive
same,AC50,[2],3.97 µM (active)
same,AC50,[3],0.378 µM (active)
same,outcome,[5],inactive
same,outcome,[7],inactive
same,outcome,[13],inactive
same,outcome,[14],inactive
CNC(=O)N(C)c1nnc(C(C)(C)C)s1,outcome,[12],inactive
same,outcome,[5],inactive
same,outcome,[6],inactive
same,outcome,[7],inactive
same,outcome,[15],inactive
same,outcome,[8],inactive
same,outcome,[9],inactive
same,outcome,[11],inactive
COP(=O)(OC)O/C(C)=C/C(=O)N(C)C,outcome,[1],inactive
same,outcome,[2],inactive
same,outcome,[3],inactive
same,outcome,[4],inactive
same,outcome,[6],inactive
same,outcome,[15],inactive
same,outcome,[8],inactive
same,outcome,[10],inactive
CCOc1nc(C(Cl)(Cl)Cl)ns1,outcome,[1],inactive
same,outcome,[2],inactive
same,outcome,[4],inactive
same,outcome,[5],inactive
same,AC50,[6],5.52 µM (active)
same,AC50,[7],3.97 µM (active)
same,outcome,[15],inactive
same,outcome,[9],inactive
same,outcome,[11],inactive
same,AC50,[16],0.11 µM (active)
same,outcome,[17],inactive
same,AC50,[18],9.92 µM (active)
same,outcome,[14],inactive
CCCCOCN(C(=O)CCl)c1c(CC)cccc1CC,outcome,[12],inactive
same,AC50,[2],3.57 µM (active)
same,AC50,[3],2.5 µM (active)
same,outcome,[5],inactive
same,AC50,[6],9.38 µM (active)
same,AC50,[7],11.5 µM (active)
same,outcome,[9],inactive
same,outcome,[10],inactive
CC1(C)CCC(=Cc2ccc(Cl)cc2)C1(O)Cn1cncn1 (configuration not stated),outcome,[12],inactive
same,AC50,[3],4.01 µM (active)
same,outcome,[4],inactive
same,AC50,[6],1.66 µM (active)
same,AC50,[7],3.17 µM (active)
same,outcome,[9],inactive
same,outcome,[10],inactive
same,AC50,[16],78.2 µM (active)
same,AC50,[17],28.9 µM (active)
same,AC50,[18],35 µM (active)
same,outcome,[14],inactive
CC1(C)C(C=C(Cl)Cl)C1C(=O)OC(C#N)c1cccc(Oc2ccccc2)c1 (configuration not stated),AC50,[12],6.01 µM (active)
same,AC50,[3],6.46 µM (active)
same,outcome,[4],inactive
same,AC50,[6],14.6 µM (active)
same,outcome,[7],inactive
same,outcome,[10],inactive
same,outcome,[16],inactive
same,outcome,[17],inactive
same,outcome,[18],inactive
same,outcome,[14],inactive
O=C(O)c1c(Cl)ccc2cc(Cl)cnc12,outcome,[1],inactive
same,outcome,[2],inactive
same,outcome,[3],inactive
same,AC50,[19],0.069 µM (active)
same,outcome,[6],inactive
same,outcome,[7],inactive
same,outcome,[15],inactive
same,outcome,[8],inactive
same,outcome,[10],inactive
same,outcome,[11],inactive
CC1(C)C(C(=O)OC(C#N)c2cccc(Oc3ccccc3)c2)C1(C)C (configuration not stated),AC50,[12],5.68 µM (active)
same,AC50,[2],20 µM (active)
same,AC50,[3],4.06 µM (active)
same,outcome,[4],inactive
same,outcome,[6],inactive
same,outcome,[7],inactive
same,outcome,[13],inactive
same,outcome,[10],inactive
same,outcome,[11],inactive
COc1ccc(-c2ccccc2)cc1NNC(=O)OC(C)C,outcome,[1],inactive
same,outcome,[2],inactive
same,outcome,[3],inactive
same,outcome,[5],inactive
same,AC50,[6],0.127 µM (active)
same,outcome,[7],inactive
same,outcome,[8],inactive
same,outcome,[9],inactive
same,outcome,[10],inactive
same,outcome,[11],inactive
same,AC50,[16],42.1 µM (active)
same,AC50,[17],30.5 µM (active)
same,AC50,[18],36.1 µM (active)
N#Cc1c[nH]cc1-c1cccc2c1OC(F)(F)O2,outcome,[12],inactive
same,outcome,[2],inactive
same,AC50,[3],2.54 µM (active)
same,AC50,[6],2.37 µM (active)
same,AC50,[7],31.8 µM (active)
same,AC50,[16],38.3 µM (active)
same,AC50,[17],29.4 µM (active)
same,AC50,[18],32.8 µM (active)
CO/N=C(/C1=NOCCO1)c1ccccc1Oc1ncnc(Oc2ccccc2Cl)c1F,outcome,[1],inactive
same,outcome,[2],inactive
same,AC50,[3],1.89 µM (active)
same,outcome,[4],inactive
same,outcome,[5],inactive
same,outcome,[6],inactive
same,AC50,[7],32.4 µM (active)
same,outcome,[8],inactive
same,outcome,[13],inactive
same,outcome,[10],inactive
same,AC50,[16],24 µM (active)
same,AC50,[17],9.72 µM (active)
same,AC50,[18],18.2 µM (active)
CCCC(=NOCC)C1=C(O)CC(CC(C)SCC)CC1=O (configuration not stated),outcome,[1],inactive
same,AC50,[2],20 µM (active)
same,outcome,[3],inactive
same,outcome,[4],inactive
same,outcome,[5],inactive
same,outcome,[6],inactive
same,outcome,[7],inactive
same,outcome,[15],inactive
same,outcome,[8],inactive
same,outcome,[9],inactive
same,outcome,[10],inactive
same,outcome,[11],inactive
same,outcome,[14],inactive
CCN(CC)C(=O)C(C)Oc1cccc2ccccc12 (configuration not stated),outcome,[12],inactive
same,AC50,[2],3.72 µM (active)
same,AC50,[3],6.33 µM (active)
same,outcome,[4],inactive
same,AC50,[6],5.76 µM (active)
same,AC50,[7],27.9 µM (active)
same,outcome,[8],inactive
same,AC50,[10],33 µM (active)
same,AC50,[16],50 µM (active)
same,AC50,[17],5.52 µM (active)
same,AC50,[18],6.66 µM (active)
same,outcome,[14],inactive
